What all share (experiment): NCI-60 one-dose screen, 48 h (100 = growth as untreated, 0 = no growth, -100 = all killed)
Conditions in all cases: 10 µM unless noted

The test system of test [1] is NCI-H23 lung.
The subject of test [2] is NCI-H226 lung.
Test [3] deals with NCI-H322M lung.
For test [4], the system named is HOP-62 NSCLC.
The test system of test [5] is NCI-H460 lung.
Test [6] relates to HOP-92 NSCLC.
The test system of test [7] is NCI-H522 lung.
The subject of test [8] is A549/ATCC NSCLC.
The subject of test [9] is 786-0 renal.
Test [10] has as its system COLO 205 colon.
Test [11] deals with DU-145 prostate.
Test [12] has as its system K-562 leukemia.
The test system of test [13] is MALME-3M melanoma.
For test [14], the system named is MDA-MB-231 breast.
Test [15] deals with RXF 393 renal.
Test [16] relates to SF-268 CNS.
The subject of test [17] is SF-295 CNS.
In test [18] the test system is SF-539 CNS.
Test [19] has as its system UACC-257 melanoma.
Test [20] concerns M14 melanoma.

These results are taken from PubChem BioAssay (NCI).

Where “and” joins values, the source holds several entries; their conditions need not be identical. Equal entries are not always repeated. About 83,000 compounds went through this panel and 20% of them were active in at least one assay; those are over-represented in the sample as a whole.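 96-well plates, one dose, 48 hours. Percent growth reported; active if below 10.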 Unmarked numbers belong to inactive results. Calls of active or inactive are those of the source.

For `CC1(C)C=Cc2c(ccc3c2[N+]([O-])=C2C3=C[C@@]34NC(=O)[C@]5(CCCN5C3=O)C[C@@H]4C2(C)C)O1`, the growth was 63.2% in test [1]; 84.5% in test [2]; 67.5% in test [3]; 54.5% in test [4]; 26.9% in test [5]; 73.4% in test [6]. Besides, the growth in test [7] is 25.6%; in test [8] it was 54.7%; in test [9], 42.1%; in test [10], 35.2%; in test [11], 43.3%; in [12] it was 9.2% (active). The growth is 82.9% in [13]; 48.5% in [14]; 32.8% in test [15]; 53.7% in test [16]; 52.2% in test [17]; 51.2% in test [18]. Further, the growth in test [19] is 68.9%; in test [20] it was 61.6%.
With `CC[C@H](C)[C@H](NC(=O)c1ncccn1)C(=O)N(C)[C@H](C[C@@H](OC(C)=O)c1nc(C(=O)N[C@@H](Cc2ccccc2)C[C@H](C)C(=O)OC)cs1)C(C)C`, the growth is 40.9% in test [1]; 51.2% in test [2]; 42% in test [3]; 22.8% in test [4]; 10.8% in test [5]; 33.5% in [6]. For the same compound, the growth in test [7] is 0.376% (active); in test [8], 32.9%; in test [9], 38.5%; in [10] it was 4.56% (active); in test [11], 9.45% (active); in test [12], 7.26% (active). The growth was 60.7% in test [13]; 4.19% (active) in test [14]; -8.95% (active) in [15]; 30.6% in test [16]; 14.4% in test [17]; -51.1% (active) in [18]. Moreover, the growth in test [19] is 50.2%; in test [20] it was 5.61% (active).
As to `O=C(O)C1C(C(=O)O)C2(Cl)C(Cl)=C(Cl)C1(Cl)C2(Cl)Cl` (stereo not given), the growth in test [1] was 96.8% and 100%; in test [2], 98.5% and 114%; in test [3], 106% and 117%; in [4], 99.6% and 111%; in test [5], 101% and 111%; in test [6], 94.3% and 94.8%. The growth in test [7] was 97.2% and 123%; in test [8] it was 104% and 95.8%; in test [9], 111% and 99.2%; in test [10] it was 101% and 119%; in test [11], 107% and 120%; in test [12], 113% and 115%. Besides, the growth was 104% and 102% in [13]; 111% and 102% in test [14]; 103% and 130% in test [15]; 105% and 106% in test [16]; 101% and 113% in test [17]; 88.5% in test [18]. Also, the growth in test [19] is 102% and 104%; in test [20], 102% and 109%.
For `CCC1CCC(=O)O1` (stereo not given), the growth in test [1] was 110% and 111%; in test [2] it was 97.4% and 110%; in test [3] it was 102% and 104%; in test [4] it was 96.9% and 115%; in [5] it was 103% and 110%; in [6], 123%. For the same compound, the growth is 85.1% and 105% in test [7]; 112% and 105% in test [8]; 98.1% and 107% in test [9]; 104% and 125% in [10]; 112% and 116% in test [11]; 110% and 119% in test [12]. For the same compound, the growth is 98.2% and 116% in test [13]; 106% and 112% in test [14]; 101% and 124% in test [15]; 106% and 110% in test [16]; 119% in test [17]; 98.7% and 106% in [18]. Besides, the growth in test [19] was 105%; in test [20] it was 107% and 114%.
`Cc1cc2c(cc1-c1ccnc(/C=C/C(=O)O)c1)C(C)(C)CCC2(C)C`: the growth in test [1] was 88.1%; in test [2], 78.8%; in test [3], 106%; in test [4] it was 96.8%; in [5] it was 85.3%; in test [6], 56.5%. The growth was 76.2% in test [7]; 77.1% in test [8]; 79.6% in test [9]; 124% in test [10]; 105% in [11]; 85.5% in [12]. For the same compound, the growth in [13] is 64.8%; in [14], 75.5%; in test [15], 79.4%; in test [16] it was 86.6%; in [17], 88.6%; in test [18], 78.2%. Also, the growth was 87.4% in test [19] and 78.2% in [20].
With `Oc1ccc(O)c(Cl)c1`, the growth was 96.2% and 88.3% in test [1]; 94.5% and 98.5% in test [2]; 109% and 98.2% in [3]; 109% in test [4]; 99.7% and 102% in test [5]; 87.6% and 102% in test [6]. Further, the growth in [7] was -92.2% (active) and -1.35% (active); in test [8], 92.5% and 111%; in test [9], 108% and 112%; in test [10], 109% and 99.8%; in test [11], 103%; in [12], 89.1% and 94.8%. Also, the growth in test [13] was 106% and 103%; in test [14], 67.3% and 101%; in test [15], 93% and 113%; in test [16], 96% and 100%; in test [17], 103% and 118%; in test [18], 84.4% and 102%. For the same compound, the growth in test [19] was 88.1% and 102%; in test [20], 95.7% and 104%.
